KB-V1 cytotox – kills drug-selected multidrug resistant KB-V1 cells; KB-V1 MDR cells viability, CellTiter-Glo, 72 h; Potency, µM (doses to about 46.1 µM), hits mostly cytotoxic; hit rate 3.4% among 400,000; AID 1347076; further: on the % scale 0 is the no-effect control and ±100 the full control effect; nearly all actives have a fitted effect of over 60% in size
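Potencies derive from concentration-effect curves fitted to normalized luminescence (CellTiter-Glo) of KB-V1 cells treated for 72 h at 37 degrees C in phenol-red-free DMEM containing 10% FBS.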
KB-3-1 tox – kills parental KB-3-1 adenocarcinoma cells | KB-3-1 viability, CellTiter-Glo ATP luminescence, 72 h | Potency, µM (titrated, usually from 46.1 µM), actives largely listed as cytotoxic | hit rate 1.4% among 400,000 | AID 1347075; further: on the % scale 0 is the no-effect control and ±100 the full control effect; nearly all actives have a fitted effect of over 60% in size
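Multi-concentration cytotoxicity screen in KB-3-1 cells grown in DMEM lacking phenol red with 10% FBS. After 72 h at 37 °C with compound, ATP-dependent luminescence was recorded.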
MCF10A rerep – inducers of DNA re-replication in MCF 10A breast cells; MCF 10A DNA re-replication, Hoechst nuclear intensity, 48 h; Potency, µM (series often up to 46.1 µM), without a hit: top-dose activity, positive = re-replication, hits mostly activators; hit rate 2.9% among 350,000; further: % of control where 0% means no effect; nearly all actives have a fitted effect of over 50% in size
HT1080 IDH1KD tx – kills HT-1080 cells with IDH1 knockdown. Potency, µM (highest dose often 46.1 µM), without a hit: at the top dose activity, negative = toxicity, usual class: cytotoxic. hit rate 2% among 360,000. HT-1080 IDH1 knockdown viability, ATP luminescence, 48 h;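 further: 0% = DMSO wells and -100% = cell-free medium wells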
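% activity derives from luminescence (CellTiter-Glo), normalised to DMSO and no-cell wells. HT-1080-IDH1KD cells, 750/well, had 48 h compound exposure at 37 °C.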
HT1080NT lethal – kills 2HG-producing HT-1080-NT fibrosarcoma cells. HT-1080-NT fibrosarcoma viability, CellTiter-Glo ATP luminescence, 48 h. Potency, µM (top dose mostly 46.1 µM), for the others: at the highest dose activity, negative = less viability, most hits filed as cytotoxic. hit rate 1.6% among 360,000. AID 686970;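 further: NT is the 2HG producing partner of a matched IDH1 knockdown line; 0% = DMSO-treated cells and -100% = media-only wells without cells; nearly all actives have a fitted effect of over 55% in size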
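750 cells/well, RPMI + 5% FBS; 2 h settle, compound pin-transfer, 48 h at 37 degrees C. CellTiter-Glo 10 min RT, luminescence. Normalized to DMSO and media-only wells.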
SW480 rereplic – induces DNA re-replication in SW480 colon adenocarcinoma cells | SW480 DNA re-replication, Hoechst DNA content imaging, 48 h | Potency, µM (series often up to 46.1 µM), for inactives: at the top dose re-replication activation, most hits filed as activators | hit rate 1.8% among 340,000; further: % of control where 0% means no effect; nearly all actives have a fitted effect of over 55% in size
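Cells (250 per well) received 23 nL compound or DMSO by pin tool and were kept 48 hr at 37 C, 5% CO2. Nuclei were then stained with Hoechst for 40 min and scanned for DNA content.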
Numbers without * were called inactive; i = inactive; ? = inconclusive; nt = not tested or not shown. Compounds with a hit are over-represented: about 7.9% of the library has one in this group of screens. The call rests on the fitted dose curve; in most records, active means well fitted curve in the direction sought with a large enough effect; inconclusive means small, poorly fitted or top-dose-only effect, or another doubt; inactive means no such curve, though single readings can be large; an effect the other way counts as inactive or inconclusive. Potency means the concentration at half of the fitted maximal effect.

SMILES | KB-V1 cytotox | KB-3-1 tox | MCF10A rerep | HT1080 IDH1KD tx | HT1080NT lethal | SW480 rereplic
C(=Cc1c[nH]c2ccccc12)c1ccc2ccccc2n1 | i | i | 0.92µM* | 23.1µM* | 16.4µM* | ?
CCc1ccc(-c2cn(-c3nc(C)cc(C)n3)c(=N)o2)cc1 | ? | 20.6µM* | 23.1µM* | -12.7% | -28.9% | -0.4%
COc1ccc(Cl)cc1NC(=O)CN1C(=O)NC(Cc2c[nH]c3ccccc23)C1=O (stereo not given) | 20.6µM* | ? | 4.0% | -4.6% | -4.4% | 11.6%
CC(=O)N1N=C(c2ccc(C)cc2)OC1c1ccc(Br)cc1 (stereo not given) | i | i | ? | -10.2% | -11.7% | -2.2%
COC(=O)CSC1=C(C#N)C(c2cccc(OC)c2)CC(=O)N1 (stereo not given) | ? | ? | 14.6% | -2.1% | 5.9% | 11.5%
Cc1csc(CN(C)C(=O)CC2C(=O)NCCN2Cc2ccccc2C)n1 (stereo not given) | i | i | nt | 9.4% | 6.8% | nt
Cc1ccc(/C=N/c2sc(Cc3ccccc3)c(C)c2C(N)=O)o1 | ? | ? | ? | -20.3% | ? | -441.8%
CCC(C)N(C(=O)CSc1ncnc2sccc12)C1CCS(=O)(=O)C1 (stereo not given) | i | i | -2.4% | -0.4% | -4.0% | 0.0%
CCCCC1C(=O)N(c2ccccc2)N(c2ccccc2)C1=O | i | i | 10.7% | -12.3% | 20.9% | -1.0%
CC(C)OCCCN1CC(=O)N2C(c3cccc([N+](=O)[O-])c3)c3[nH]c4ccccc4c3C[C@H]2C1=O (stereo not given in full) | i | ? | 0.6% | -22.2% | -19.5% | 8.8%
CCCc1cc2c(=O)c(-c3ccc4c(c3)OCCO4)c(C)oc2cc1OS(C)(=O)=O | i | i | 21.5% | ? | ? | 2.5%
CC(C)c1ccc(-c2csc3ncnc(N4CCN(C)CC4)c23)cc1 | i | i | ? | 20.6µM* | 16.4µM* | 5.1%
Cc1cccn2c(=O)c3cc(C(=O)NC4CCCC4)c(=N)n(CCCN4CCOCC4)c3nc12 | i | i | 99.1% | ? | -29.0% | 1.46µM*
O=C(NCc1ccco1)C(c1ccccc1)N(CC1CCCO1)C(=O)Cn1nnc2ccccc21 (stereo not given) | 20.6µM* | i | -4.2% | 0.4% | -4.4% | ?
Cc1ccc(C(=O)N[C@H](C(=O)OCc2nnc(-c3ccccc3)o2)C(C)C)cc1 | i | i | -2.8% | -4.5% | -4.9% | ?
O=C(Nc1ccc(F)cc1)c1cccc(N2C(=O)C3C4C=CC(C5CC45)C3C2=O)c1 (stereo not given) | i | ? | 2.0% | -20.5% | -9.5% | -4.2%
Cn1c(SCC(=O)Nc2nc(C(C)(C)C)cs2)nnc1C1CC1 | i | i | 6.51µM* | -6.2% | -0.1% | -30.9%
COc1cc(/C=N/NC(=O)c2nnn(-c3nonc3N)c2C(C)C)ccc1OCc1ccc(F)cc1 | i | ? | ? | 11.6µM* | ? | ?
Cc1ccc(Cl)cc1N1CCN(C2CCCCC2NS(=O)(=O)c2ccccc2)CC1 (stereo not given) | i | i | 6.6% | 3.3% | -6.9% | -17.1%
CC(=O)Nc1cccc(-c2ccnc3c2CC(C)(C(=O)NCc2ccc(N(C)C)cc2)O3)c1 (stereo not given) | ? | 10.3µM* | nt | 5.17µM* | ? | nt
CCCCCCCN(C(=O)CCl)c1cccc(C)c1 | i | i | ? | ? | -17.5% | 2.06µM*
COc1ccc(C)cc1NC(=O)c1nnn(Cc2cccc(Br)c2)c1N | i | ? | nt | nt | nt | nt
Cc1cccc(C)c1OCC(=O)Nc1oc(-c2ccccc2)c(-c2ccccc2)c1C#N | 16.4µM* | ? | ? | -20.3% | ? | -69.8%
O=C(NCc1nnnn1-c1ccccc1)c1ccc2ccccc2c1 | ? | i | nt | 4.4% | 7.7% | nt
Cc1cccc(-n2c(-c3ccncc3)n[nH]c2=S)c1 | i | i | -4.2% | -0.6% | -3.3% | -10.9%
SMILES | KB-V1 cytotox | KB-3-1 tox | MCF10A rerep | HT1080 IDH1KD tx | HT1080NT lethal | SW480 rereplic
Cc1ccc(C)c(NC(=O)CN(C)C(=O)c2cccc(S(=O)(=O)N3CCCC3)c2)c1 | ? | i | 0.6% | -1.2% | -4.0% | -1.0%
O=C(c1ccc(F)cc1)N1CCCC(c2ccccc2)C1 (stereo not given) | i | i | 5.4% | -1.1% | 1.7% | 1.2%
CC1(C)CC[C@]2(C(=O)O[C@@H]3OC(CO)[C@@H](O)[C@H](O)[C@H]3O)CC[C@]3(C)C(=CCC4[C@@]5(C)CC[C@H](O[C@@H]6OC(C(=O)O)[C@@H](O)[C@H](O)[C@H]6O)C(C)(C)C5CC[C@]43C)[C@@H]2C1 (stereo not given in full) | i | i | 18.4µM* | 0.3% | 0.3% | -4.7%
CCOc1ccc(C2C(C(=O)OC)=C(C)NC3=C2C(=O)c2ccccc23)cc1OC (stereo not given) | i | i | nt | nt | nt | nt
C[C@]12CC[C@H](O)CC1=CCC1C2CC[C@@]2(C)C1CC[C@@H]2NC(=O)[C@@H](N)Cc1ccccc1 (stereo not given in full) | i | i | ? | -28.2% | -2.1% | ?
Cc1[nH]n(-c2ccccc2)c(=O)c1/C=N/NC(=O)c1cccc([N+](=O)[O-])c1 | ? | ? | ? | ? | ? | 3.66µM*
CCOC(=O)c1[nH]c(C)c(C(=O)NCc2ccc(OC)cc2)c1C | i | i | 15.7% | -7.1% | -0.3% | 0.2%
Cn1ccsc1=NC(=O)c1ccc([N+](=O)[O-])o1 | ? | ? | 7.31µM* | -21.4% | -19.2% | 9.2µM*
Cc1ccc2nc(-c3ccncc3)c(NC3CCCCC3)n2c1 | 20.6µM* | ? | 9.1% | 11.9% | 14.1% | 0.4%
Oc1ccc(N=Nc2ccccc2)o1 | i | i | ? | 23.1µM* | 16.4µM* | ?
O=[N+]([O-])c1ccc(O)c(C2CCCCC2)c1 | ? | ? | ? | 16.4µM* | 14.6µM* | ?
CC1=CC(=O)C(C(C)C)=C/C1=C(\c1cc(C(C)C)c(OP(=O)(O)O)cc1C)c1ccccc1C(=O)O | ? | 16.4µM* | 20.6µM* | 23.1µM* | ? | ?
CCCCCCc1cc2cc(C(=O)Nc3ccc(OC)cc3)c(=O)oc2cc1O | 8.2µM* | 8.2µM* | 0.731µM* | -18.7% | -9.5% | 14.6µM*
C/C(=N\OCC(=O)NCC(F)(F)F)c1cc2ccccc2o1 | i | i | -85.8% | 14.4% | 21.5% | 10.1%

High-throughput results from PubChem.
